# The campaign covered roughly 69,000 compounds. About 8,600 (12%) showed an effect of 50% or more. Only a selection was taken, and strong results are over-represented in it overall.
# System: Plasmodium berghei
# Assay: Screen against P. berghei liver stage (PbLuc), transformed with Luciferase, at 10uM
# Format: functional, HepG2
# Details: tested at 10 uM
row,SMILES,INHIBITION [%]
1,O=C(O)c1csc(S(=O)(=O)N2CCCc3ccc(F)cc32)c1,-9.67
2,CC(O)c1cn(CC2CCN(C(=O)c3cccc(N(C)C)c3)CC2)nn1 (configuration not stated),55.7
3,O=C(c1ccc(F)cc1)N1CCC2(CCN(Cc3ccccn3)C2=O)C1 (configuration not stated),2.79
4,CSc1[nH]nc(NC(=O)c2cccs2)c1C#N,24.2
5,CC1CN(C)CCN1CC(=O)NCCOc1cccc(F)c1 (configuration not stated),22.007
6,CN1CCN(Cc2cccnc2)C(=O)C12CCN(Cc1ccco1)CC2,32.1
7,c1cc(-c2ccc3c(c2)C2(CC3)CCN(c3nncs3)CC2)ccn1,15.4
8,O=C(Cc1c(F)cccc1Cl)Nc1cccc(N2CCCC2)c1,43.4
9,CN(Cc1cc2c(cc1OC(F)F)OCO2)Cc1nccn1C,43.6
10,CC(c1ccco1)N(C(=O)c1cccc(C#N)c1)C1CC1 (configuration not stated),-11
11,CN(C)c1ccc(CNCc2cnc(N3CCOCC3)nc2)cn1,12.6
12,COC(=O)[C@H](CSC)Nc1nc(C2CCCC2)nc2c1cnn2C,52.6
13,Cc1cc(C(=O)N2CCO[C@H]3[C@H](OCCN(C)C)CC[C@@H]32)c(C)[nH]1,24.3
14,NC(=O)COc1ccc(CNCc2ccc(F)cc2F)cc1,6.8
15,O=C(NCC1CC1)C12CC(CN1Cc1nccs1)C2,82.2
16,Cc1cc(C)n(CC2CN(CC(=O)Nc3ccncc3)CCO2)n1 (configuration not stated),44.3
17,Cc1cc(-c2cnc(N3CCC(O)CC3)nc2-c2cccnc2C)on1,11.1
18,COc1ccc(-c2c(C(C)C)nn3c(=N)c(C#N)n[nH]c23)cc1,53.1
19,COc1cc(N(C)Cc2cccc(-n3cccn3)c2)nc(N)n1,80
20,COCC(c1cccc(C(F)(F)F)c1)N(C)C(=O)c1ccccn1 (configuration not stated),-5.285
21,O=C(C1CCN(c2snc3ccccc23)CC1)N1CCCCCC1,36.2
22,CC(=O)NCCNc1nc(C2CCCC2)nc2c1cnn2C,5.23

row,SMILES,INHIBITION [%]
1,COc1ccc2nnc(CCC(=O)Nc3nc4c(s3)CCCC4)n2n1,-2.09
2,CN(C)c1cc(C2CCCN(Cc3cnn(C)c3)C2)ccn1 (configuration not stated),3.85
3,c1cncc(-c2noc(CN3CCn4c(nnc4C4CC4)C3)n2)c1,15.66
4,CCc1ccc(C2CC(=O)Nc3cc(NS(C)(=O)=O)ccc32)o1 (configuration not stated),85.3
5,O=C(c1ncccn1)N1C[C@@H]2COC[C@]2(COc2cccnc2)C1,46.6
6,COCCc1noc(CN2CCCCC2Cn2cccn2)n1 (configuration not stated),-2.33
7,CC1CN(CC(=O)Nc2nccs2)CCN1Cc1nccn1C (configuration not stated),26.675
8,CS(=O)(=O)N1CC[C@H]2[C@H](C[C@@H](Cn3cncn3)N2CC2CC2)C1,-28.2
9,CCOc1ccc(NC(C)c2nnnn2-c2ccccc2)cc1CO (configuration not stated),20.9
10,COc1ccccc1CN(CC1CCCO1)C(=O)c1scnc1C (configuration not stated),-9.08
11,CCN1CCCC(CNC(=O)C2(c3cc(C)cc(C)c3)CCC2)C1 (configuration not stated),51.1
12,Cc1nc(CN2CCN(C(=O)c3sccc3C3CC3)CC2)oc1C,1.75
13,CC(C)(C)n1ncc2c1CCCC2NCc1ccsc1 (configuration not stated),50.1
14,Cc1ccc(CN2CCc3onc(C(=O)NCCN(C)C)c3C2)o1,54.4
15,Cc1cc2nc(C(C)C)cc(NC(C)c3nncn3C3CCCC3)n2n1 (configuration not stated),51.2
16,CNC(=O)C1(CCCc2ccccn2)CN(Cc2scnc2C)C1,30.4
17,CNC(=O)c1ccc(C(=O)N2CCCC(n3nc(C)cc3C)C2)cn1 (configuration not stated),-11.9
18,O=C(COCC1CCCO1)N(Cc1cccnc1)c1ccc(F)cc1 (configuration not stated),53.3
19,COc1ccc(Oc2cccc(C#N)n2)cc1CN1CCCC1,25.4
20,COCCN1CCCN(C(=O)c2scnc2C)CC1,-2.03
21,COCC1CC2(CCN(CC3CC3)CC2)CN1Cc1ccccn1 (configuration not stated),13.1
22,Cc1nn(C)c(C)c1C1CCCN1C(=O)c1cnccn1 (configuration not stated),2.97

row,SMILES,INHIBITION [%]
1,O=C(CC1CCCC1)NCCS(=O)(=O)N1CCN(c2ncccn2)CC1,-73.6
2,CCCc1noc(C2CCN(C(=O)CCn3nc(C)cc3C)CC2)n1,36.6
3,CCOCC1CN(CC2CCC2)Cc2nnn(CC3CC3)c21 (configuration not stated),44.4
4,Cc1cccnc1[C@]1(O)CC[C@H]2CN(Cc3cccc(Cl)c3Cl)C[C@H]21,15.9
5,CCc1ccc(O)c(C(=O)NC2CCN(Cc3ccncc3)CC2)c1,48.9
6,Fc1ccc(CN2CCn3cc(Cn4cccn4)nc3C2)cc1,-53.6
7,CC(C)(NC(=O)Cc1ccccc1F)C(=O)O,-16
8,Cc1cc(C(=O)N2CCCC3(CN(C)C(=O)O3)C2)c2ccc(F)cc2n1 (configuration not stated),37.7
9,CC(C)Cc1noc(C2CCCCN2C(=O)CCc2cnn(C)c2)n1 (configuration not stated),32.2
10,Cc1cccc(CN2CCCC3(CCC(=O)N3CCN(C)C)CC2)n1 (configuration not stated),-6.05
11,COc1ccc(C(=O)N2CCOC3(CNCCOC3)C2)c(OC)n1 (configuration not stated),53.6
12,O=C(c1ccoc1)N1CC[C@@H]2O[C@@H](COCc3ccccn3)CC[C@@H]21,53.2
13,Cc1cncc(C(=O)N2CCC3(CCCN(c4nncs4)C3)C2)c1 (configuration not stated),41.2
14,CC(C)C(=O)NCc1ccc(N(C)C)cc1,-51.5
15,N#Cc1ccc(CC(=O)N2CCC(Nc3cccnn3)CC2)cc1,-3.7
16,CSc1ccccc1C(=O)Nc1ccc(OC2CCN(C)CC2)cc1,11.8
17,CCN1CCN(CCNc2nc3ccc(C)cc3c(=O)n2C)CC1,71.7
18,Cc1c(C(=O)NC2CCCOc3cc(Cl)ccc32)cnn1C (configuration not stated),-25.8
19,CN1CCOC(CNCCOc2cccc(C#N)c2)C1 (configuration not stated),66.7
20,CC(C)N1CCC(c2nccnc2Nc2cnccn2)CC1,23.9
21,CCN1C(=O)CCCC12CCCN(C(=O)c1cc(C)oc1C)C2 (configuration not stated),-17.1
22,COc1ccc(-c2nnc(SC(C)C(=O)NC3CCCC3)[nH]2)c(OC)c1 (configuration not stated),51.7

row,SMILES,INHIBITION [%]
1,CN1CCN(c2ccccc2NC(=O)c2ccco2)CC1,50.4
2,Cc1ncsc1C(=O)OCCN1CCCCCC1=O,-60.9
3,O=C1CC(c2ccncc2)c2c(sc3c2CCCC3)N1 (configuration not stated),20.4
4,C[C@]1(O)CN(Cc2ncccc2F)CC[C@@H]1Oc1ccccc1,24.4
5,CCOCCN1CCN(CC(O)c2ccc(C(F)(F)F)cc2)CC1 (configuration not stated),24
6,OC1(CNCCc2csc(-c3ccncc3)n2)CCCNC1 (configuration not stated),-15
7,CC1CN(C)CCN1Cc1cccc(C(=O)NCc2ccco2)c1 (configuration not stated),-5.9
8,CCc1nc(CN(C)Cc2nnc(-c3cccs3)o2)cs1,7.81
9,CCS(=O)(=O)N1CCC2(CC(=O)N(c3ccccc3C)C2)C1 (configuration not stated),-25.8
10,CN(C)C(=O)COCc1nnc2n1CCN(Cc1ccsc1)C2,39.4
11,CCN(CC)C(=O)CN(C)C(=O)c1ccc(-c2ccsc2)nc1C,59.5
12,O=C(C1CC=CC1)N1CCc2c(COCc3ccncc3)cncc2C1,6.8
13,Cc1ccc(CN2CCC3(CC(=O)N(c4ccc5c(c4)OCO5)C3)C2)o1 (configuration not stated),69.5
14,CCOCc1nc2c(c(NC(CC)c3cccnc3)n1)CCNCC2 (configuration not stated),53.5
15,Cc1ccc(C(C(=O)NCc2n[nH]c(N)n2)N(C)C)cc1 (configuration not stated),19.5
16,CCn1cc(C(=O)N2CCOCC2)cn1,-60.9
17,CCOC(=O)CN1C(=O)CN(S(C)(=O)=O)CCC(OC)c2ccccc21 (configuration not stated),54.8
18,CC(C)C1=NOC2(CCN(C(=O)C3CCCC3)CC2)C1,20.9
19,Cc1nc(CN(C)C2CCN(CCCc3ccccc3)C2)no1 (configuration not stated),-61.4
20,Cc1cncc(C(=O)N2CCN(c3cnn(C)c(=O)c3)CC2)c1,-5.52
21,CC1CC(=O)c2cc(C(=O)N3CCc4ccccc4C3)c(=O)[nH]c2C1 (configuration not stated),10.9
22,Cn1ccc(C(=O)NCc2ccc(N3CCOCC3)nc2)cc1=O,-29.9

row,SMILES,INHIBITION [%]
1,CCCC(NC(=O)c1ccccc1Br)c1nnn[nH]1 (configuration not stated),43.1
2,COc1ccc(F)cc1CN1CCC(O)(CN2CCCCC2)C1 (configuration not stated),16.1
3,CN(C)c1cccc(CNCc2ccc(N3CCOCC3)cc2)c1,34.1
4,CCN1CC2(CC1=O)CN(Cc1ccncc1)CCN(C(=O)C(C)C)C2 (configuration not stated),38.5
5,CCN(C)c1ncnc2c1CCN(C(=O)c1ccsc1)CC2,14.9
6,N#Cc1nccnc1N1CCC(COCc2ccccc2)C1 (configuration not stated),20.8
7,Cc1cccc(CN2C(=O)CCC23CCN(Cc2cccn2C)CC3)n1,24.9
8,Cc1nc(CN2CCCn3c(nc(Cn4ccnc4)cc3=O)C2)cs1,-16.6
9,CC(CN1CCOCC1)NC(=O)NCc1ccc(Cl)s1 (configuration not stated),-34.7
10,CNC(=O)NCC(CO)Cc1ccccc1OC(F)(F)F (configuration not stated),16
11,COc1cccc(Cn2cccc(C#N)c2=O)c1,41.4
12,O=C(NCCN1CCOCC1)c1scnc1Cl,23.7
13,O=C(c1cc(C2CC2)on1)N1C[C@H]2CC[C@](O)(c3ccc(F)cc3)[C@H]2C1,1.75
14,CS(=O)(=O)N1CCO[C@@H]2CN(C(=O)c3ccnnc3)C[C@@H]2C1,17.6
15,O=C(c1cccnc1)N(CCO)Cc1cc(Br)ccc1F,-5.1
16,Cc1noc(C(C)N2CCN(CCN3CCCC3=O)CC2)n1 (configuration not stated),-29.1
17,Cc1nc2ccc(C(=O)N3CC[C@H](O)[C@@H](N4CCOCC4)CC3)cc2[nH]1,-5.71
18,OCc1ccc(CN(CCCn2ccnc2)Cc2ccncc2)o1,42.1
19,COc1ccc(CN2CCC3(CC2)NC(=O)CC3c2cnn(C)c2)cc1 (configuration not stated),12.6

# Reference: ChEMBL document CHEMBL4513216, “Probing the Open Global Health Chemical Diversity Library for Multistage-Active Starting Points for Next-Generation Antimalarials” (ACS Infect Dis, 2020)
